Source: PubChem BioAssay (several laboratories)
Most compounds without a hit are left out; they make up all but 2.3% or so of the library.
MEKK2mut PB1 HTS: MEK5 binding signal on mutant MEKK2 PB1, primary screen, biochemical, multiplex bead flow cytometry, Alexa488-MEK5; percent response, % at 10 µM; Alexa488-MEK5 binding to MEKK2 mutant; 290,000 compounds, 0.35% hits; in the data active = percent response above about 24%, passing the limit was not always enough
MEKK3 PB1 HTS: modulators of MEKK3-MEK5 PB1 binding, primary screen, biochemical, wildtype MEKK3, multiplex bead flow cytometry, Alexa488-MEK5; 290,000 compounds, 1.4% hits; bead-based flow cytometry, Alexa488-MEK5 binding to MEKK3; actives lie on both sides; 0 = blocked by unlabeled MEK5, 100 = vehicle; Mitogen-activated protein kinase kinase kinase 3 (Homo sapiens), Q99759; binding response (% of control), % at 10 µM; AID 1529, 2009;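 active = binding response more than 3 SD above or below the average of its plate-row segment, actives on both sides; inconclusive = wells at one plate position flagged as instrument error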;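 note: Alexa488 bead fluorescence after subtracting the streptavidin-only scavenger bead signal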
MEKK2wt PB1 HTS: modulators of MEK5 binding to wildtype MEKK2, primary screen, biochemical, multiplex bead flow cytometry, Alexa488-MEK5 | Alexa488-MEK5 binding to MEKK2 WT; actives lie on both sides | binding response (% of control), % at 10 µM | 290,000 compounds, 1.1% hits; in the data active = binding response below about 67% or above about 130%; inconclusive = no clear call, values can overlap the other calls; inactive = in between
UBC13 inh: UBC13 polyubiquitin chain formation inhibitors, primary screen, biochemical, TR-FRET, uHTS; Ubiquitin-conjugating enzyme E2 N (Homo sapiens), P61088; inhibition, % at 20 µM; 330,000 compounds, 0.47% hits; in the data active = inhibition above about 45%, passing the limit was not always enough; inconclusive = no clear call, values can overlap the other calls
Target sequence (P61088 whole entry, looked up): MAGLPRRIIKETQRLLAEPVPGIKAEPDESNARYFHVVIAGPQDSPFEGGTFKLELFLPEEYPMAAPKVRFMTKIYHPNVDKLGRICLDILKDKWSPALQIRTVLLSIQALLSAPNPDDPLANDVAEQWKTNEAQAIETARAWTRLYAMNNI
MEKK2wt confirm: modulators of MEK5 binding to wildtype MEKK2, confirmation, biochemical, single concentration, multiplex bead flow cytometry; 5,900 compounds, 2.4% hits; shares compounds with MEKK3 PB1 HTS; Alexa488-MEK5 binding to MEKK2 WT; actives lie on both sides; binding response (% of control), % at 10 µM; in the data active = binding response below about 16% or above about 210%; inactive = in between
MEKK2mut-MEK5: mutant MEKK2 PB1-MEK5 binding signal retest – biochemical, single concentration, multiplex bead flow cytometry, confirmation. shares compounds with MEKK3 PB1 HTS. Alexa488-MEK5 binding to MEKK2 mutant. percent response, % at 10 µM. 5,900 compounds, 2% hits; in the data active = percent response mostly above about 71%, no sharp cut-off; inactive = mostly below about 38%;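 note: higher means compound restores mutant binding toward wildtype level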
MEKK3-MEK5 inh: MEKK3 wild-type PB1 binding to MEK5, inhibitors, confirmation, biochemical, bead multiplex flow cytometry, single concentration, wildtype. binding response (% of control), % at 10 µM. shares compounds with MEKK3 PB1 HTS. Alexa488-MEK5 binding to MEKK3; stronger effect = lower value. 5,900 compounds, 1.8% hits;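 active = binding response below 72% of control, or above a set upper limit, though filed actives all read lower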;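 note: 100% = DMSO only wells and 0% = binding blocked by excess unlabeled MEK5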
An asterisk follows results filed as active; ? = inconclusive; . = no result shown; ! = not confirmed by another sample; [ ] = another dose, or the depositor's remark.

SMILES	MEKK2mut PB1 HTS	MEKK3 PB1 HTS	MEKK2wt PB1 HTS	UBC13 inh	MEKK2wt confirm	MEKK2mut-MEK5	MEKK3-MEK5 inh
O=C(CN1CCC(NC(=O)Nc2ccccc2-c2ccccc2)CC1)NCc1ccco1	7.0	105.0	106.0	6.9	.	.	.
O=C(COc1ccc(Cl)cc1)Nc1ccc2c(c1)CCC2	-1.0	75.0*[inhibitor]	100.0	-0.2	98.0	-4.0	96.0
Fc1ccc(C2CCNCC2COc2ccc3c(c2)OCO3)cc1 (centres undefined)	-18.0	86.0	93.0	17.0	.	.	.
CC1CCCCC1NC(=O)c1cc(S(=O)(=O)N2CCCCC2)ccc1N1CCOCC1 (centres undefined)	.	.	.	8.4	.	.	.
Cc1cc(NS(=O)(=O)c2ccc(NC(=O)CSc3nnc(-c4ccco4)n3C)cc2)nc(C)n1	1.0	141.0*	111.0	3.9	110.0	11.0	107.0
Cn1c(=O)[nH]c(=O)c2c1nc(N1CCOCC1)n2CC(=O)c1ccccc1	-8.0	86.0	93.0	-11.5	.	.	.
CCOC(=O)N1CCC(N2C(=O)c3ccccc3C2Nc2ccc(S(=O)(=O)N3CCOCC3)cc2)CC1 (centres undefined)	3.0	100.0	102.0	-7.6	.	.	.
CC(=O)Nc1ccc(S(=O)(=O)NNc2ccc([N+](=O)[O-])cc2)cc1	-3.0	93.0	97.0	-8.2	.	.	.
CCc1cccc(CC)c1NC(=O)COC(=O)c1ccc(F)c(S(=O)(=O)N(CC)CC)c1	1.0	135.0*	109.0	1.1	102.0	9.0	97.0
COc1cc(C(=O)NCCC2=CCCCC2)ccc1OCc1c(C)noc1C	.	.	.	9.6	.	.	.
O=C(Nc1ccccc1-c1ccccc1)NC1CCN(C(=O)N2CCOCC2)CC1	4.0	122.0*	120.0	-3.7	107.0	10.0	102.0
COCCCNC(=O)c1ccc(Cn2c(=O)c3ccccc3n(Cc3ccc(C)cc3)c2=O)cc1	7.0	125.0*	117.0	15.5	106.0	2.0	100.0
N#CC1=C(N)NC(SCc2ccc(F)cc2)=C(C#N)C12CCCCC2	-10.0	82.0*[inhibitor]	86.0	-4.9	112.0	10.0	103.0
Cc1ccc(NC(=O)CCC(=O)NNC(=O)C(c2ccccc2)c2ccccc2)c(C)c1	4.0	91.0	100.0	6.5	.	.	.
Fc1ccc(CSc2ncnc3scc(-c4ccccc4)c23)cc1	52.0*	108.0	103.0	0.0	96.0	-4.0	101.0
C#CCOCCOCCOCCNc1nc(N2CCN(C(=O)Cn3cc(CCCCN)nn3)CC2)nc(N2CCN(C(=O)[C@H]([C@@H](C)CC)n3cc(CCCCN)nn3)CC2)n1	.	.	.	39.2	.	.	.
Cc1ccc(S(=O)(=O)N2CCN(CC(=O)N/N=C/C=C/c3ccccc3)CC2)cc1	0.0	138.0*	106.0	-8.2	97.0	1.0	103.0
CCCn1c(SCC(=O)NC(=O)Nc2ccc(C)cc2C)n[nH]c1=O	-18.0	0.0*[inhibitor]	-5.0*[inhibitor]	7.1	111.0	5.0	114.0
COc1cccc(OC)c1C(=O)NC(=S)Nc1ccc2c(c1)OCCO2	2.0	141.0*	127.0	1.7	103.0	3.0	103.0
O=C(Nn1c(O)c(C=C2N=c3ccccc3=N2)sc1=S)c1ccccc1Cl	-26.0	82.0	58.0*[inhibitor]	-40.7	66.0	-27.0	89.0
O=C(CSc1ncnc2scc(-c3ccccc3)c12)N1CCN(c2ccccc2F)CC1	-1.0	91.0	90.0	.	.	.	.
CN(CC(=O)Nc1cccc(F)c1)C(=O)c1ccncc1	5.0	100.0	103.0	6.6	.	.	.
CC(C)NC(=O)C1CC=CCC1C(=O)O (centres undefined)	0.0	134.0*	107.0	4.1	101.0	9.0	103.0
O=c1cc(N2CCC3(CC2)OCCO3)[nH]c(=O)n1-c1ccc(Br)cc1	2.0	51.0*[inhibitor]	102.0	.	97.0	-2.0	102.0
CCN(CC)CCCNC(=O)c1cc2c(=O)n(CC)c3ccccc3c2s1	7.0	100.0	111.0	42.3	.	.	.
SMILES	MEKK2mut PB1 HTS	MEKK3 PB1 HTS	MEKK2wt PB1 HTS	UBC13 inh	MEKK2wt confirm	MEKK2mut-MEK5	MEKK3-MEK5 inh
c1ccc(-c2nnc(CN3CCCc4ccccc43)o2)cc1	26.0*	109.0	9.0*	-4.8	104.0	0.0	97.0
Fc1ccc([C@@H]2CCNC[C@H]2COc2ccc3c(c2)OCO3)cc1	6.0	112.0	144.0*!	22.2	128.0	13.0	101.0
Cc1cccn2c(=O)c(/C=C(\C#N)C(=O)NC3CCS(=O)(=O)C3)c(Oc3ccc(F)cc3)nc12 (centres undefined)	6.0	104.0	107.0	5.5	.	.	.
O=C(Nc1cccc2ncccc12)c1ccc(F)cc1	0.0	132.0*	101.0	0.0	108.0	-2.0	103.0
O=S(=O)(c1ccc2c(c1)OCCO2)N1CCN(c2cccc(Cl)c2)CC1	-17.0	81.0*[inhibitor]	87.0	-1.7	98.0	-8.0	101.0
CCCCNC(=O)C1CCN(c2nc(C)cc(C)n2)CC1	2.0	104.0	107.0	-1.4	.	.	.
CCCN(CC(=O)Nc1ccc(C(N)=O)cc1)CC(=O)Nc1ccc(Cl)cc1Cl	1.0	134.0*	106.0	-1.3	101.0	-3.0	101.0
Nc1ccc2nc(CCCCCCc3nc4ccc(N)cc4[nH]3)[nH]c2c1	1.0	83.0	108.0	6.5	.	.	.
CC(C)(C)c1ccc(CNc2ccc([N+](=O)[O-])cn2)cc1	3.0	145.0*	118.0	.	106.0	1.0	106.0
COc1cc(CN(C)CC2CCCN(CCc3cccc(C(F)(F)F)c3)C2)ccc1O (centres undefined)	28.0*	115.0	156.0*	8.7	120.0	10.0	99.0
CC1(C)CC2(CCCN(C(=S)Nc3ccccc3)C2)CCO1 (centres undefined)	24.0	128.0*	121.0	2.0	103.0	-5.0	104.0
CC(C)(C)c1cnnn1-c1ccc(NC(=O)c2ccc(Br)o2)cc1	-41.0	1.0*[inhibitor]	0.0*[inhibitor]	-2.2	102.0	-1.0	104.0
CSc1ccccc1NC(=O)CN1CC(C)OC(C)C1 (centres undefined)	3.0	133.0*	114.0	8.0	110.0	2.0	98.0
COc1ccc(C(C(=O)NC2CCCCC2)N(C(=O)c2sc(C)nc2C)c2ccccc2)cc1 (centres undefined)	-3.0	99.0	97.0	-0.2	.	.	.
O=C(CSC1=NCCS1)c1ccc(Cl)cc1	129.0*	115.0	282.0*	14.0	104.0	-6.0	102.0
